“And” between values parts separate entries of the source, which are not always exact repeats. Identical values can stand only once. The panel holds about 83,000 compounds, 20% with a hit somewhere; the sample as a whole holds those more often.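 Results are percent growth after 48 hours of single-concentration exposure. 100 means growth as in untreated cells, lower positive values show inhibition; negative values down to -100 show cell death.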 Values without a mark were called inactive. The source made the active and inactive calls. Rule for the calls: active = growth percent below 10; inactive = the rest.
These compounds were tested on MDA-MB-468 breast (assay: NCI-60 one-dose screen, 48 h (100 = growth as untreated, 0 = no growth, -100 = all killed)). Settings: 10 µM unless noted.
With CCNCCNc1cc(-c2ccc(Cl)cc2)c(C#N)c2nc3ccccc3n12 the growth was -45.3% (active). Work on O=C(Cc1ccccc1)Nc1nc(O)c(/C=C2\C(=O)C=Cc3ccccc32)s1 yielded a growth of 95.9%. With O=C(NNc1nc2cc(F)ccc2n2c(CN3CC4CNCC4C3)ccc12)c1cnccn1 (stereo not given) the growth was 3.88% (active). Nc1ccc(F)c(Cl)c1F gave a growth of 92.5%. With CC(C)(C)CC(C)(C)Nc1c(-c2c(O)c3ccccc3oc2=O)nc2c(Cl)cc(C(F)(F)F)cn12 the growth was 92.2%. COC(=O)/C=C1/CCCCC1(C)C(=O)OC (stereo not given) was tested, and the growth was 103%. In the case of S=C1SCC(c2ccccc2)S1 (stereo not given), the growth is reported as 99.6%. With NC1=CSC2=N/C(=C\c3ccc(Cl)cc3)C(=O)N12 the growth was 64.5%. CCC(C)Oc1cc(/C=N/NC(=O)c2cnn3c2NC(c2ccccc2)C3)ccc1OC (stereo not given) gave a growth of 19.1%. Compound CCOc1ccc(NC(=O)CSc2oc(-c3ccccc3)nc2S(=O)(=O)c2ccc(F)cc2)cc1 has a growth of 58.4%. With Cc1ccc(-c2nc(C(Cl)Cl)n3nc(-c4ccccc4)cc3n2)cc1 the growth was -21.1% (active). Clc1ccc(/C=C/c2nc(Nc3ccc(Cl)cc3)c3ccccc3n2)cc1 showed a growth of 110%. In the case of COC(=O)[C@]12CC[C@@H](C)[C@H](C)[C@@H]1C1=CC[C@@H]3[C@@]4(C)C(C=O)=C[C@@](C)(COS(C)(=O)=O)[C@@H]4C(=O)C[C@@]3(C)[C@]1(C)CC2, the growth is reported as 38%. Work on CC(=O)c1c(O)c(C)c(O)c2c1OC1=CC(=O)/C(=C(/C)N)C(=O)C12C (stereo not given) yielded a growth of 74.6%. Work on C=C1C(=O)O[C@H]2[C@H]1CC/C(COC(=O)NCc1ccc(Cn3c(=O)sn(-c4ccc(I)cc4)c3=O)cc1)=C\CC[C@@]1(C)O[C@@H]21 yielded a growth of 29.6%. In the case of CN(C)c1ccc(C(=NO)c2ccc(N(C)C)cc2)cc1, the growth is reported as -0.198% (active). For COc1cc(NC(=O)SC2=NCCS2)cc(OC)c1, the growth was 93.3%. In the case of COc1cc(-c2c3c(cn2CCN2CCCCC2)-c2oncc2CC3)cc(OC)c1OC, the growth is reported as 94.6%. Nc1nc(-c2ccc(Cl)cc2)nc2c1sc(=S)n2-c1ccccc1 was tested, and the growth was 27.3%. Compound O=S(=O)(Nc1ccc(NS(=O)(=O)c2ccccc2)c(Cl)c1)c1ccccc1 has a growth of 116%. COc1ccc(C(=NNS(=O)(=O)c2ccc(C)cc2)c2ccccc2)cc1OC gave a growth of 103%. Cc1nn(-c2ccc(Br)cc2)c2nc3[nH]c(=O)[nH]c(=O)c3nc12 gave a growth of 116%. COc1ccc2c(c1)[nH]c(=O)c1c3cccc(F)c3cn21 was tested, and the growth was 51.8%. Oc1ccc(-c2cnc(-c3ccccc3)[nH]2)c(O)c1 gave a growth of 109%. In the case of NNc1ccc2ccccc2c1, the growth is reported as 83.7% and 88.7%. Compound Cc1ccc(CSc2nc(-c3ccc(Cl)cc3)c(C#N)c(N3CCOCC3)n2)cc1 has a growth of 84%. With O=C1C=C(Nc2ccccc2)c2ccccc2C1=O the growth was 78% and 76.9%. With COc1cnc2c(c1)C(=O)c1c-2n(CCCN2CCNCC2)c(=O)c2cc([N+](=O)[O-])ccc12 the growth was -74.8% (active). For CCCCC[C@H]1C/C=C2/C(=O)C=C[C@@H]2C/C=C\CCCC(=O)O[C@@H](CCCCC)C/C=C2/C(=O)C=C[C@@H]2C/C=C\CCCC(=O)O1, the growth was -27.8% (active). For N#Cc1c(-c2cccs2)cc(-c2cnccn2)nc1SCC(=O)c1ccc(F)cc1, the growth was 101%. Work on COc1cccc(/C=N/NC(=S)NC2CC3CCC2C3)c1O (stereo not given) yielded a growth of 68.2%. With COc1cc(NCCCCN=C(N)N)c2ncccc2c1 the growth was -29.6% (active). For Cc1ccc(C(=O)c2ccccc2)c(C)c1, the growth was 111%. C#C[C@]1(O)CC[C@H]2[C@@H]3CC=C4c5nc(Nc6ccccc6[N+](=O)[O-])sc5CC[C@]4(C)[C@H]3CC[C@@]21C gave a growth of 70.7%. With O=C(/C=C/c1ccccc1Br)c1cccc(OCCCCOc2cccc(C(=O)/C=C/c3ccccc3Br)c2)c1 the growth was 95.4%. Compound O=C(Cc1cccc(OC(F)(F)F)c1)Nc1ccc(CCCCc2nnc(NC(=O)Cc3ccccn3)s2)nn1 has a growth of 52.3%. COc1ccc2nc(-c3ccc(OC)c(OC)c3)cc(-c3nnc(SCC(=O)Nc4ccc(/C(C)=N\O)cc4)n3-c3ccccc3)c2c1 was tested, and the growth was 56.2%. Brc1ccc(-c2cc(-c3ccc4c(c3)OC=CO4)n[nH]2)s1 was tested, and the growth was -13.5% (active). In the case of CC[C@H](C)C(=O)O[C@H]1CCC=C2C=C[C@H](C)C(CCC3C[C@@H](O)CC(=O)O3)[C@H]21 (stereo not given in full), the growth is reported as 75.4%. In the case of O=C(NCCNc1nccc(-c2c(-c3cccc(O)c3)nc3sccn23)n1)c1ccc(N2CCOCC2)c(C(F)(F)F)c1, the growth is reported as 50.2%.
